The values that follow come from the antibiotic and cytotoxicity screens of Wong et al. (2023).

Molecules are shown by their SMILES. The whole screen tested about 39,000 compounds, of which about 3,300 (8.5%) were called active. Only a selection was taken, and actives are over-represented in it overall.

The subject of the test is HepG2. Put plainly: cytotoxicity call (relative viability < 0.9). The conditions noted are these: 10 µM.
On to `C[C@H]1Cc2cc(S(=O)(=O)N(C)CC(=O)N3CCOCC3)ccc2N1C(=O)C1CC1`, for which the cytotoxicity call was “inactive”.

Take `COc1cccc(NC(=O)N[C@H]2CC[C@H](CC(=O)N3CCN(C)CC3)O[C@H]2CO)c1`: the cytotoxicity call was “inactive”.

For the compound `C[C@@H]1CCCCO[C@H](CN(C)Cc2ccccc2)[C@@H](C)CN([C@H](C)CO)C(=O)c2cc(NS(=O)(=O)c3ccc(Cl)cc3)ccc2O1`, the cytotoxicity call is “inactive”.

On to `C[C@@H]1CN([C@H](C)CO)C(=O)Cc2cc(NC(=O)CCCN(C)C)ccc2O[C@@H]1CN(C)Cc1ccc(Oc2ccccc2)cc1`, for which the cytotoxicity call was “active”.

As for `C[C@H](CO)N1C[C@H](C)[C@@H](CN(C)C)OCCCC[C@H](C)Oc2ccc(NC(=O)Nc3ccc(C(F)(F)F)cc3)cc2C1=O`, the cytotoxicity call is “inactive”.

As for `O=C1C(O)=C(C2CCC(c3ccc(Cl)cc3)CC2)C(=O)c2ccccc21` (stereo not given), the cytotoxicity call was “active”.

As for `NC1=CC(=O)c2ccccc2C1=O`, the cytotoxicity call is “inactive”.

`CO[C@H]1C[C@@H]2CC[C@@H](C)[C@@](O)(O2)C(=O)C(=O)N2CCCC[C@H]2C(=O)O[C@H]([C@H](C)C[C@@H]2CC[C@@H](OCCO)[C@H](OC)C2)CC(=O)[C@H](C)/C=C(\C)[C@@H](O)[C@@H](OC)C(=O)[C@H](C)C[C@H](C)/C=C/C=C/C=C/1C`: the cytotoxicity call was “inactive”.

For `C[C@@H]1CCCCO[C@H](CN(C)CC2CC2)[C@H](C)CN([C@@H](C)CO)C(=O)c2cc(NS(=O)(=O)c3cn(C)cn3)ccc2O1`, the cytotoxicity call is “inactive”.

With `c1ccc(CCNc2ccnc3cc4ccccc4cc23)cc1`, the cytotoxicity call is “active”.

Turning to `C[C@@H]1CN([C@@H](C)CO)S(=O)(=O)c2ccc(C#CCN(C)C)cc2O[C@H]1CN(C)Cc1ccccn1`, the cytotoxicity call was “inactive”.

For `C[C@H]1CN([C@@H](C)CO)C(=O)Cc2cc(NC(=O)C3CCCCC3)ccc2O[C@H]1CN(C)C(=O)Nc1cccc2ccccc12`, the cytotoxicity call is “inactive”.

Take `COc1ccc(S(=O)(=O)N(C)C[C@H]2Oc3ccc(NC(=O)Cc4ccccc4)cc3CC(=O)N([C@H](C)CO)C[C@@H]2C)cc1`: the cytotoxicity call is “inactive”.

Take `CC(=O)c1ccc2c(c1)N(CCCN(C)C)c1ccccc1S2.O=C(O)C=CC(=O)O`: the cytotoxicity call was “inactive”.

Consider `C[C@@H]1CCCCO[C@@H](CN(C)C(=O)NC2CCCCC2)[C@H](C)CN([C@H](C)CO)C(=O)c2cc(NS(=O)(=O)c3ccccc3)ccc2O1`, for which the cytotoxicity call is “inactive”.

`C[C@@H]1CN([C@H](C)CO)C(=O)Cc2cc(NC(=O)Nc3ccccc3)ccc2O[C@H]1CN(C)Cc1ccc(Cl)c(Cl)c1`: the cytotoxicity call was “active”.

As for `C[C@H]1CN([C@@H](C)CO)S(=O)(=O)c2ccc(C#CCN(C)C)cc2O[C@H]1CN(C)S(C)(=O)=O`, the cytotoxicity call is “inactive”.

Take `COc1ccc(C(=O)CC(=O)c2ccc(C(C)(C)C)cc2)cc1`: the cytotoxicity call was “inactive”.

Turning to `C[C@@H]1CN([C@@H](C)CO)C(=O)Cc2cc(NS(C)(=O)=O)ccc2O[C@H]1CN(C)C(=O)Nc1ccc(C(F)(F)F)cc1`, the cytotoxicity call was “inactive”.

As to `C[C@H](CO)N1C[C@H](C)[C@H](CN(C)Cc2ccc(-c3ccccc3)cc2)Oc2c(NS(=O)(=O)c3ccc(Cl)cc3)cccc2C1=O`, the cytotoxicity call was “inactive”.

In the case of `O=C(C[C@H]1C[C@H]2c3cc(NC(=O)c4ccc5c(c4)OCO5)ccc3O[C@H]2[C@@H](CO)O1)NCc1cccnc1`, the cytotoxicity call was “inactive”.

In the case of `CO[C@H]1CN(C)C(=O)c2ccc(NS(C)(=O)=O)cc2OC[C@@H](C)N(C(=O)C2CCCCC2)C[C@@H]1C`, the cytotoxicity call was “inactive”.

For the compound `C[C@@H]1CN([C@@H](C)CO)C(=O)Cc2cc(NC(=O)C3CCCCC3)ccc2O[C@H]1CN(C)Cc1ccc(C(F)(F)F)cc1`, the cytotoxicity call is “inactive”.

With `C[C@H](CO)N1C[C@H](C)[C@H](CN(C)Cc2ccc(Oc3ccccc3)cc2)Oc2ccc(NC(=O)C3CC3)cc2C1=O`, the cytotoxicity call is “inactive”.

`CCS(=O)(=O)Nc1ccc2c(c1)/C(=C(/Nc1ccc(CN3CCCCC3)cc1)c1ccccc1)C(=O)N2`: the cytotoxicity call was “active”.

Take `COc1ccc(S(=O)(=O)Nc2ccc3c(c2)C(=O)N([C@@H](C)CO)C[C@H](C)[C@H](CN(C)Cc2ccc(Cl)c(Cl)c2)OCCCC[C@@H](C)O3)cc1`: the cytotoxicity call is “active”.

On to `C[C@H]1CCCCO[C@@H](CN(C)C(=O)Nc2ccccc2)[C@@H](C)CN([C@@H](C)CO)C(=O)c2cc(NS(=O)(=O)c3cccs3)ccc2O1`, for which the cytotoxicity call was “inactive”.

As to `C[C@@H]1CN([C@H](C)CO)C(=O)c2cc(NC(=O)CCCN(C)C)ccc2O[C@@H]1CN(C)S(=O)(=O)c1cn(C)cn1`, the cytotoxicity call is “inactive”.

On to `COc1ccc(NC(=O)Nc2ccc3c(c2)CC(=O)N([C@H](C)CO)C[C@H](C)[C@H](CN(C)Cc2ccc(Oc4ccccc4)cc2)O3)cc1`, for which the cytotoxicity call is “active”.

As to `C[C@@H]1CN([C@@H](C)CO)C(=O)Cc2cc(NS(=O)(=O)c3ccc(F)cc3)ccc2O[C@H]1CN(C)Cc1ccc(Oc2ccccc2)cc1`, the cytotoxicity call is “inactive”.

For `C[C@@H]1CCCCO[C@H](CN(C)C(=O)Nc2cccc3ccccc23)[C@@H](C)CN([C@@H](C)CO)C(=O)c2cc(NS(=O)(=O)c3ccccc3)ccc2O1`, the cytotoxicity call was “inactive”.

Regarding `COC(=O)[C@H]1CCCNC1=O`, the cytotoxicity call is “inactive”.

Regarding `C[C@@H]1CN([C@H](C)CO)C(=O)c2cc(NC(=O)Nc3ccc(C(F)(F)F)cc3)ccc2O[C@@H](C)CCCCO[C@H]1CN(C)C(=O)C1CCCCC1`, the cytotoxicity call was “inactive”.

Consider `COc1ccc(S(=O)(=O)Nc2ccc3c(c2)C(=O)N([C@H](C)CO)C[C@@H](C)[C@H](CN(C)C(=O)CCC(F)(F)F)OCCCC[C@@H](C)O3)cc1`, for which the cytotoxicity call is “inactive”.

For `O=C(C[C@H]1CC[C@@H](NS(=O)(=O)c2ccc(F)cc2)[C@@H](CO)O1)NCc1ccc(Cl)c(Cl)c1`, the cytotoxicity call was “inactive”.

`C[C@](N)(Cc1ccc(O)cc1)C(=O)O`: the cytotoxicity call is “inactive”.

With `CCN([NH2+][O-])c1ccc(O)c(O)c1`, the cytotoxicity call was “inactive”.

As to `O=C(Nc1ccc(Cl)cc1)Nc1ccc(Cl)c(Cl)c1`, the cytotoxicity call was “active”.

As to `CN1C(=O)/C(=C(/C#N)C(N)=O)c2ccccc21`, the cytotoxicity call is “inactive”.

Take `COCC(=O)Nc1ccc2c(c1)OC[C@@H](C)N(C(=O)Cc1cccnc1)C[C@H](C)[C@@H](OC)CN(C)C2=O`: the cytotoxicity call was “inactive”.

On to `C[C@H](CO)N1C[C@H](C)[C@@H](CN(C)CC2CCCCC2)OCCCC[C@H](C)Oc2ccc(NC(=O)Nc3cccc4ccccc34)cc2C1=O`, for which the cytotoxicity call is “active”.

As for `C=CC[C@@H](CC(=O)N(CCO)Cc1ccccc1)C(=O)N[C@H](COC(=O)[C@@H](CC=C)Cc1ccc(F)cc1)C(C)(C)C`, the cytotoxicity call was “inactive”.

On to `c1nc2c(c(N3CCOCC3)n1)CCNCC2`, for which the cytotoxicity call was “inactive”.

`C[C@@H]1CN([C@@H](C)CO)C(=O)c2cc(NC(=O)Nc3ccc4c(c3)OCO4)ccc2O[C@@H](C)CCCCO[C@@H]1CN(C)Cc1ccc(C(F)(F)F)cc1`: the cytotoxicity call was “inactive”.

Take `COc1ccc(-c2cnc3c(c2)C(=O)N([C@@H](C)CO)C[C@@H](C)[C@H](CN(C)S(=O)(=O)c2ccc(OC)cc2)O3)cc1`: the cytotoxicity call was “inactive”.

Turning to `COC1C=COC2(C)Oc3c(C)c(O)c4c(O)c(c(C=NN5CCN(C)CC5)c(O)c4c3C2=O)NC(=O)C(C)=CC=CC(C)C(O)C(C)C(O)C(C)C(OC(C)=O)C1C` (stereo not given), the cytotoxicity call was “inactive”.

For `C[C@@H]1CN([C@@H](C)CO)C(=O)Cc2cc(NC(=O)NC3CCCCC3)ccc2O[C@@H]1CN(C)Cc1ccc(Oc2ccccc2)cc1`, the cytotoxicity call is “active”.

Take `C[C@H](CO)N1C[C@H](C)[C@H](CN(C)Cc2ccccc2)Oc2ccc(NC(=O)Cn3cnnn3)cc2CC1=O`: the cytotoxicity call was “inactive”.

As to `C[C@H]1CCCCO[C@H](CN(C)C(=O)NC2CCCCC2)[C@@H](C)CN([C@@H](C)CO)C(=O)c2cc(NS(=O)(=O)c3ccc(Cl)cc3)ccc2O1`, the cytotoxicity call is “inactive”.

Turning to `C[C@H]1CN([C@@H](C)CO)C(=O)c2cccc(NS(=O)(=O)c3ccc(F)cc3)c2O[C@@H]1CN(C)C(=O)Nc1ccc(C(F)(F)F)cc1`, the cytotoxicity call was “inactive”.

Consider `COc1ccc(S(=O)(=O)Nc2ccc3c(c2)C(=O)N([C@@H](C)CO)C[C@@H](C)[C@@H](CN(C)S(=O)(=O)c2ccc(Cl)cc2)OCCCC[C@H](C)O3)cc1`, for which the cytotoxicity call was “inactive”.

Regarding `C[C@H](CO)N1C[C@H](C)[C@H](CN(C)S(=O)(=O)c2ccc(Cl)cc2)Oc2ccc(NC(=O)Nc3ccc(C(F)(F)F)cc3)cc2CC1=O`, the cytotoxicity call was “active”.

On to `C[C@H]1CCCCO[C@@H](CN(C)CC2CCCCC2)[C@@H](C)CN([C@@H](C)CO)C(=O)c2cc(NC(=O)Nc3ccc(C(F)(F)F)cc3)ccc2O1`, for which the cytotoxicity call is “active”.

Take `O=C(C[C@H]1CC[C@@H](NS(=O)(=O)c2ccccc2F)[C@H](CO)O1)NCCCN1CCOCC1`: the cytotoxicity call was “inactive”.

Take `COc1ccc(NC(=O)Nc2ccc3c(c2)CC(=O)N([C@H](C)CO)C[C@H](C)[C@@H](CN(C)CC2CCCCC2)O3)cc1`: the cytotoxicity call was “inactive”.

Consider `C[C@@H]1CCCCO[C@H](CN(C)CC2CCCCC2)[C@H](C)CN([C@H](C)CO)C(=O)c2cc(NS(=O)(=O)c3ccc(Cl)cc3)ccc2O1`, for which the cytotoxicity call is “inactive”.

On to `CC(CN)(Cc1ccccc1Cl)C(=O)O` (stereo not given), for which the cytotoxicity call was “inactive”.

With `C[C@@H]1CCCCO[C@@H](CN(C)C(=O)NC2CCCCC2)[C@@H](C)CN([C@@H](C)CO)C(=O)c2cc(NC(=O)Nc3ccc4c(c3)OCO4)ccc2O1`, the cytotoxicity call is “inactive”.

`COc1cc2c(cc1OC)CN(C(=O)[C@@H]1[C@H]3C(=O)O[C@H](c4ccccc4)[C@H](c4ccccc4)N3[C@H](c3ccc(O)cc3)[C@@]13C(=O)Nc1ccccc13)CC2`: the cytotoxicity call is “inactive”.

Regarding `C[C@@H]1CN([C@H](C)CO)S(=O)(=O)c2ccc(-c3cccc(F)c3)cc2O[C@H]1CN(C)S(C)(=O)=O`, the cytotoxicity call was “inactive”.

For `COc1ccc(S(=O)(=O)N(C)C[C@H]2OCCCC[C@@H](C)Oc3ccc(NC(=O)c4ccccc4)cc3C(=O)N([C@@H](C)CO)C[C@H]2C)cc1`, the cytotoxicity call is “inactive”.

As for `O=C(C[C@H]1C=C[C@@H](NS(=O)(=O)c2ccc(F)cc2)[C@@H](CO)O1)NCc1ccc(Cl)c(Cl)c1`, the cytotoxicity call is “inactive”.

`COCC(=O)Nc1ccc2c(c1)CC(=O)N2`: the cytotoxicity call was “inactive”.

With `C[C@@H]1NC(=O)[C@@H](N)CNC(=O)[C@H]([C@H]2CCN=C(N)N2)NC(=O)/C(=C\NC(N)=O)NC(=O)[C@H](CNC(=O)C[C@@H](N)CCCN)NC1=O`, the cytotoxicity call was “inactive”.

As to `C[C@H]1CN([C@@H](C)CO)C(=O)c2cc(NC(=O)C3CC3)ccc2O[C@H]1CN(C)S(=O)(=O)c1cccs1`, the cytotoxicity call is “inactive”.

Consider `CC(C)c1nc(CN(C)C(=O)N[C@@H](CCN2CCOCC2)C(=O)N[C@H](CC[C@H](Cc2ccccc2)NC(=O)OCc2cncs2)Cc2ccccc2)cs1`, for which the cytotoxicity call is “inactive”.

Regarding `Cc1noc(C)c1S(=O)(=O)Nc1ccc2c(c1)CC(=O)N([C@H](C)CO)C[C@@H](C)[C@H](CN(C)S(=O)(=O)c1ccc(F)cc1)O2`, the cytotoxicity call is “inactive”.

Turning to `C[C@H](CO)N1C[C@H](C)[C@@H](CN(C)Cc2ccc3c(c2)OCO3)OCCCC[C@H](C)Oc2ccc(NC(=O)Nc3ccc(C(F)(F)F)cc3)cc2C1=O`, the cytotoxicity call was “active”.

Consider `C[C@H](CO)N1C[C@H](C)[C@@H](CN(C)Cc2cccc(C(=O)O)c2)Oc2ncc(C#CC(C)(C)O)cc2C1=O`, for which the cytotoxicity call was “inactive”.

Consider `C=CCC[C@@H](Cc1ccc(F)cc1)C(=O)O[C@H](CNC(=O)[C@@H](CC=C)CC(=O)N(CCO)Cc1ccccc1)c1ccccc1`, for which the cytotoxicity call was “inactive”.
